This is an account of results in PubChem BioAssay.

Molecules are shown by their SMILES. Values without a mark were called inactive. How the calls were made is not given here.

A short description of this assay: inhibitors of hydroxyurea-induced Chk1 phosphorylation, primary screen, imaging, HeLa, phospho-Chk1 antibody, percent positive cells (AID 1186). The settings on record: hydroxyurea-induced phospho-Chk1 immunofluorescence imaging, higher = more signal.
As for `CC1=C2[C@@H](CCc3ccccc3)OB(O)C[C@@H]2[C@@H]2C(=O)C=CC(=O)[C@@H]2C1`, the z-score is 1.15.
Take `[N-]=[N+]=NCc1ccccc1C[C@]1(C(=O)NCCN2CCOCC2)COC(c2ccc(OCCCO)cc2)=N1`: the z-score was -0.327.
For `COc1ccc(CCNC(=O)[C@@H]2c3ccccc3C(=O)N(Cc3ccccc3)[C@H]2c2ccc(CO)cc2)cc1` the value was -0.938; for `C=CC[C@@]1(C(=O)NCC(O)CO)N=C(c2ccc(OCCCO)cc2)O[C@@H]1c1ccccc1` (some centres not stated), -0.379; for `CO[C@H]1O[C@H](CO)[C@@H](OC(=O)Nc2cccc(F)c2)[C@H](OC(=O)Nc2ccc3c(c2)OCO3)[C@H]1OC(=O)Nc1ccc2c(c1)OCO2`, -0.178.
Consider `COc1ccc(C#Cc2ccc3c(c2)[C@]2(C(=O)N3)[C@H](c3ccc(OCCO)cc3)N3[C@H](c4ccccc4)[C@H](c4ccccc4)OC(=O)[C@H]3[C@@H]2C(=O)N2CCN(c3ncccn3)CC2)cc1`, for which the z-score is -0.246.
Turning to `COCC(=C=CC[C@@H](O)c1ccccc1OCCO)C[C@@H](O)c1ccccn1`, the z-score is 0.413.
As for `CCCN1C(=O)[C@@]2(Cc3ccccc3)N=C(c3ccc(OCCCO)cc3)O[C@H]2c2ccccc21`, the z-score is 0.276.
With `NC(=O)NCC#Cc1ccc2c(c1)[C@]1(C(=O)N2)[C@H](c2ccc(OCCO)cc2)N2[C@H](c3ccccc3)[C@H](c3ccccc3)OC(=O)[C@H]2[C@@H]1C(=O)N1CCN(c2ncccn2)CC1` the figure was 0.432; with `C=CCC(OC(C)=O)[C@@H]1[C@@H](N(Cc2cccc3ccccc23)C(=O)c2ccc(C)cc2)c2cc(OCCCO)ccc2N1C(=O)c1ccc2ccccc2c1` (some centres not stated), -0.995; with `COc1ccc([Si](C)(C)[C@@H]2[C@@H](CC(=O)N(CCO)Cc3ccccc3)O[C@]3(C(=O)N(Cc4ccc(N5CCOC5=O)cc4)c4ccccc43)[C@H]2C)cc1`, -0.269.
Regarding `COc1ccccc1CN1C(=O)c2ccccc2[C@](Cc2ccccc2I)(C(=O)NCCN2CCOCC2)[C@@H]1c1ccc(CO)cc1`, the z-score is -0.252.
Regarding `CN(C)CCCN1C(=O)[C@@]2(Cc3ccccc31)c1ccccc1C(=O)N(Cc1ccccc1)[C@H]2c1ccc(CO)cc1`, the z-score was -0.384.
Regarding `Cc1ccc(S[C@]2(C(=O)O)CC(=O)N(Cc3ccccc3C(F)(F)F)[C@@H]2c2ccc(CO)cc2)cc1`, the z-score was -0.511.
In the case of `CCOC(=O)C1=CC[C@@H](c2ccccc2)N(S(=O)(=O)c2ccc(C)cc2)[C@H]1C=C(C)C`, the z-score is 0.213.
For the compound `COCCOC(=O)N1C(=O)[C@@]2(c3cc(C#CCNC(N)=O)ccc31)[C@H](C(=O)N1CCCCCCC1)[C@H]1C(=O)O[C@H](c3ccccc3)[C@H](c3ccccc3)N1[C@@H]2c1ccc(OCCO)cc1`, the z-score was -0.0977.
On to `CC(C)CNC(=O)[C@@]1(C)c2ccccc2C(=O)N(Cc2ccccc2)[C@H]1c1ccc(CO)cc1`, for which the z-score was 0.105.
In the case of `C=CCC(OC(C)=O)[C@@H]1[C@@H](N(Cc2ccc(-c3ccccc3)cc2)C(=O)c2cccc3ccccc23)c2cc(OCCCO)ccc2N1C(=O)c1ccc2ccccc2n1` (some centres not stated), the z-score is -0.606.
Take `COc1ccc([Si](C)(C)[C@@H]2[C@@H](CCO)O[C@]3(C(=O)N(Cc4ccccc4)c4ccc(N5C(=O)COc6ccccc65)cc43)[C@H]2C)cc1`: the z-score is -1.26.
With `C=C(COC)/C(=C/C[C@@H](OC(=O)c1ccncc1)c1cccc(OCCO)c1)c1cc(C(=O)OC)ccc1OC` the figure was 0.0182; with `O=C1NC(=O)C2C1C=CC(C(O)c1ccc3c(c1)OCO3)N2Nc1ccc(Cl)cc1Cl` (configuration not stated), 0.629; with `[N-]=[N+]=NCc1ccccc1C[C@@]1(C(=O)NCCN2CCOCC2)N=C(c2ccc(OCCCO)cc2)O[C@@H]1c1ccccc1CN=[N+]=[N-]`, 0.243.
Consider `C[N+](C)(C)CCCCCCNC(=O)[C@@H]1C[C@@H]2C(=O)NCC(=O)N2[C@@H]1c1ccc(O)cc1`, for which the z-score is 1.34.
For the compound `COC(=O)[C@@]1(Cc2ccccc2N=[N+]=[N-])N=C(c2ccc(OCCCO)cc2)O[C@H]1c1ccccc1`, the z-score is 0.069.
As to `COCCOC(=O)N1C(=O)[C@@]2(c3cc(C#Cc4ccc(OC)cc4)ccc31)[C@H](C(=O)N1CCc3cc(OC)c(OC)cc3C1)[C@H]1C(=O)O[C@H](c3ccccc3)[C@H](c3ccccc3)N1[C@@H]2c1ccc(OCCO)cc1`, the z-score is 0.0413.
`O=C1O[C@H](c2ccccc2)[C@H](c2ccccc2)N2[C@H]1[C@@H](C(=O)N1CCCCCCC1)[C@]1(C(=O)Nc3ccc(C#CCCO)cc31)[C@H]2c1ccc(OCCO)cc1`: the z-score was -0.141.
As for `CCCC[C@H]1OB(O)C[C@H]2C1=C(COc1ccccc1)Cn1c(=O)n(-c3ccccc3)c(=O)n12`, the z-score is -0.309.
